We go through 40 compounds from PubChem BioAssay (NCI).

About 83,000 compounds went through this panel and 20% of them were active in at least one assay; those are over-represented in the sample as a whole.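 A percent growth of 40 corresponds to 60% growth inhibition; 0 means no net growth; -100 means all cells died. Active threshold: below 10.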 Values without a mark were called inactive. Active and inactive are the calls of the source.

This assay has as its system SF-539 CNS. In words: NCI-60 one-dose screen, 48 h (100 = growth as untreated, 0 = no growth, -100 = all killed). Conditions: 10 µM unless noted.
For `CCSc1nc(NC)c2cc(-c3ccc(C(F)(F)F)cc3)ccc2n1`, the growth was 103%. Turning to `Cc1nc(-c2ccccc2)cc2c(O)c(C(=O)NN)[nH]c(=O)c12`, the growth is 100%. For `Cc1ccc(S(=O)(=O)N2CCCC2CO)cc1` (stereo not given) the value was 94.4%; for `CCOC(=O)c1cc(-c2ccc([N+](=O)[O-])cc2)n(-c2ccc(C(=O)O)c(O)c2)c1C`, 85.4%; for `COc1cc(CNS(=O)(=O)c2ccc(C)cc2)ccc1OCc1cn(-c2ccc(Br)cc2)nn1`, 107%. `O=C(/C=C/c1ccccc1)c1cccc(OCCCOc2cccc(C(=O)/C=C/c3ccccc3)c2)c1`: the growth was 107%.

As to `C=CCc1c(O)c(C(=O)/C=C/c2ccc(Cl)cc2)c(OC)c2ccoc12`, the growth was 50.7%.

In the case of `COc1ccc(-c2nc3c(c(-c4ccccc4)nn3-c3ccccc3)c(-c3ccc(N4CCOCC4)cc3)c2C#N)cc1`, the growth is 85.9%. Take `O=C1/C(=C/c2ccc(Cl)cc2)COc2ccc(O)c(O)c21`: the growth was -76% (active). For `CN(C)c1ccc(Nc2cc(-c3cccc(OC(F)(F)F)c3)nc3ccc(N4CCCC4)cc23)cc1` the value was 91.6%; for `O=C(c1ccc(-c2nc(CSc3nc4ccccc4s3)no2)cc1)N1CCSCC1`, 80.3%. For `N=C(N)c1ccc(-c2ccc(-c3ccc(Cl)cc3)s2)nc1` the value was -55.2% (active). To `COC(=O)c1c2c(c(C)[n+]([O-])c1C)C(=O)C=C(NCc1ccc(OC)cc1)C2=O` belongs -80.7% (active); to `O=C1/C(=C/c2ccc(Cl)cc2)COc2ccc(O)cc21`, 88.1%; to `Cc1cccc2c1NC(=O)C2(c1ccc(O)cc1)c1ccc(O)cc1`, 95.2%. Take `CN1CCN(Cc2ccc3c(NNC(=O)c4ccccc4)nc4cc(F)ccc4n23)CC1`: the growth was 10.8%.

As for `COc1ccc2[nH]cc(-c3nc(-c4cn(C)c5c(Cl)nccc45)cs3)c2c1`, the growth is 23.3%. To `O=C(CCc1nnc(Cn2cnc3nc[nH]c3c2=O)o1)c1nc2ncccc2[nH]1` belongs 95%. To `CC1=Nc2cnc(Nc3ccc(OCCN4CCCCC4)cc3)nc2Nc2ccccc21` belongs 69.6%; to `Cc1nc2ncnc(Cl)c2[nH]1`, 103%; to `CC(C)(C)[Si](C)(C)O[C@H]1C(=O)C=CN2CC=C[C@@H]12`, 99.4% [100 µM]. Turning to `c1cnc2[nH]cc(-c3csc(-c4cn(CCCN5CCOCC5)c5ccccc45)n3)c2c1`, the growth was 52.9%. To `Cc1ccccc1Cn1cnc2ccc(-c3cc(NC(=O)c4ccc(NC5CCN(C)CC5)cc4)n[nH]3)cc21` belongs 27.4%; to `COC(C(=O)[C@@H](O)[C@@H](C)O)[C@@H]1Cc2cc3cc(O[C@H]4C[C@@H](O[C@H]5C[C@@H](O)[C@H](O)C(C)O5)[C@H](O)C(C)O4)cc(O)c3c(O)c2C(=O)[C@H]1O[C@H]1C[C@@H](O[C@H]2C[C@@H](O[C@H]3C[C@@H](OC)[C@H](O)C(C)O3)[C@@H](O)C(C)O2)[C@H](O)C(C)O1` (stereo not given in full), 38.1%. For `Cc1cc(Cl)ccc1Nc1nc(C(F)(F)F)ccc1C(=O)N/N=C/c1ccc([N+](=O)[O-])cc1` the value was 3.77% (active); for `COc1cc(N2C(=O)[C@H](O)C2c2ccc(SC)cc2)cc(OC)c1OC` (stereo not given in full), 16.3%; for `Fc1cc2c(cc1Cl)N(c1ncnc3ccc(-c4cnc5[nH]ncc5c4)cc13)CC2`, 68.2%. To `COc1ccccc1NC(=O)Cn1cc(CN2CCN(c3ccnc4cc(Cl)ccc34)CC2)nn1` belongs 99.3%.

Turning to `COc1cc(CNC(=O)CCCC/C=C/C(C)C)ccc1OCc1nnc(Nc2ccc([N+](=O)[O-])cc2)o1`, the growth was 70.2%.

Consider `O=C(NCCCN1CCOCC1)c1cccc(N2C(=O)/C(=C/c3ccc(F)cc3)SC2=S)c1`, for which the growth is 90.6%.

For the compound `O=C(CSc1nnc2n1S(=O)(=O)c1ccccc1N2c1ccccc1)Nc1nc2ccc(F)cc2s1`, the growth is 102%. For the compound `N#Cc1nc(-c2ccccc2)oc1S(=O)(=O)N1CCOCC1`, the growth is 101%. To `CC(C)c1ccc(COCc2cc(CN3CCCC3)c(O)c3ncccc23)cc1` belongs -22.1% (active). To `Cc1cc(N)c2cc(NC(=O)/C=C\c3ccccc3Cl)ccc2n1` belongs -91.3% (active); to `COc1ccc(Cc2cc(-c3ccccc3)nn(Cc3ccccc3)c2=O)cc1OC`, 63.4%. To `O=C1/C(=C/c2ccc(F)cc2)COc2ccc(O)cc21` belongs 87.2%; to `CCOP(=O)(OCC)c1nc(-c2ccccc2)oc1NCc1cccnc1`, 96.2%; to `C/C(=C(/c1ccc(Cl)cc1)c1ccc(OCCN2CCCC2)cc1)c1ccc(Cl)cc1`, 91.8%.

Consider `CC(C)=CCC[C@](C)(O)[C@H]1CC[C@]2(C)[C@@H]1CC[C@@H]1[C@@]3(C)Cc4nccnc4C(C)(C)[C@@H]3CC[C@]12C`, for which the growth was 76.3%. To `CC1=Nc2cnc(Nc3ccc(OCCN4CCCC4)cc3)nc2Nc2ccccc21` belongs 68.6%.
